# Reference: the supplement of paper PMC10732440
# ± gives the standard deviation of the averaged measurements.
# Test system: Caenorhabditis elegans N2 infected with Nematocida parisii ERTm1
# Assay: progeny production relative to DMSO uninfected control; higher = more progeny despite microsporidia infection (inhibition of infection with low host toxicity)
# Conditions: infection time 6 days
# Procedure, shortened: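 Bleach-synchronised wild-type C. elegans L1 larvae (100 per well) were placed in 96-well plates with K-medium, E. coli OP50 and 15,000 N. parisii spores/μL, with compound pinned to 100 μM or 40 μM in 1% DMSO. Plates were shaken at 21°C for 6 days; worms were then Rose Bengal-stained, flatbed-scanned and counted with WorMachine, each compound and dose tested three times. Progeny production is given as a percentage of the spore-free vehicle control, averaged across replicates.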
Structure (SMILES),progeny production (40 µM),progeny production (100 µM)
O=C(O)c1cc(-c2ccccc2)nc2ccccc12,6.15 ± 0.79%,6.83 ± 4.5%
CN(C)CC(=O)Nc1ccc2[nH]c(=O)c3ccccc3c2c1,3.86 ± 0.4%,14.1 ± 5%
CCOc1ccc(C(=O)NCCc2ccccc2)cc1,6.06 ± 3.1%,6.07 ± 3%
Nc1nc2c(Cc3cccnc3)c[nH]c2c(=O)[nH]1,5.79 ± 0.11%,16.4 ± 9.7%
O=C(CP(=O)(O)O)NCCc1cccc(Oc2ccccc2)c1,4.04 ± 0.94%,
O=C1c2cccc3cccc(c23)C(=O)N1CC1CO1 (stereo not given),7.39 ± 4.7%,44.9 ± 30%
COc1cc(NC(=O)CN2C(=O)NC(c3ccccc3)(c3ccccc3)C2=O)cc(OC)c1,3.5 ± 1%,15.8 ± 11%
COc1c(NC(=O)[C@H]2CC[C@@H](COc3ccc([N+](=O)[O-])cc3)CC2)c(F)cc2c(=O)c(C(=O)O)cn(C3CC3)c12,4.64 ± 2.9%,8.01 ± 7.4%
Clc1cc(Cl)c2c(c1)CCc1ccccc1C2n1ccnc1 (stereo not given),7.16 ± 0.49%,
O=c1nc(N2CCN(CC3CCCCC3)CC2)sc2c([N+](=O)[O-])cc(C(F)(F)F)cc12,4.77 ± 2.5%,9.3 ± 5.1%
CN(C)[C@@H]1C(=O)C(C(N)=O)=C(O)[C@@]2(O)C(=O)C3=C(O)c4c(O)c(NC(=O)CN5CCCC5)cc(F)c4C[C@H]3C[C@@H]12,4.54 ± 0.11%,6.16 ± 0.72%
CC(C)CCN1C(=O)C(C2=NS(=O)(=O)c3cc(NS(C)(=O)=O)ccc3N2)=C(O)[C@@H]2[C@H]3CC[C@H](C3)[C@@H]21,3.42 ± 3.9%,9.92 ± 5.3%
Cc1c[nH]c(=O)nc1NCc1ccccc1,7.05 ± 4.5%,8.45 ± 2.8%
N[C@H](CCC(=O)N[C@@H](Cc1c[nH]c2ccccc12)C(=O)O)C(=O)O,6.53 ± 2.2%,14.8 ± 3.7%
Cc1cc(-c2ccccc2)c(C(=O)C(=O)Nc2ccc(N3CCN(c4ncc(F)cn4)CC3)cc2)n1C,2.94 ± 0.74%,
Nc1nc2c(ncn2/C=C2/CC2(CO)CO)c(=O)[nH]1,3.83 ± 2.6%,11.8 ± 3.7%
CN(Cc1ccc(C(C)(C)C)cc1)Cc1cccc2ccccc12,5.41 ± 2%,17 ± 17%
Cc1cc(NS(=O)(=O)c2ccc(-c3ccc(F)cc3F)cc2)no1,4.39 ± 1.9%,
O=[N+]([O-])c1cn2c(n1)OC[C@@H](OCc1ccc(OC(F)(F)F)cc1)C2,7.03 ± 0.77%,11.4 ± 5.1%
O=C(Nc1ccc(Cl)c(C(F)(F)F)c1)C(CCCl)C(=O)Nc1ccc(Cl)c(C(F)(F)F)c1,7.13 ± 2.7%,8.04 ± 5.6%
O=C(NO)C1(CS(=O)(=O)c2ccc(Oc3ccc(Cl)cc3)cc2)CCOCC1,5.79 ± 0.11%,7.72 ± 4.5%
O=C(O)CSc1cc(NS(=O)(=O)c2cccc3cccnc23)c2ccccc2c1O,6.14 ± 2.5%,14.5 ± 8.5%
CC(C)(C)NC(=O)[C@@H]1C[C@@H]2CCCC[C@@H]2CN1C[C@@H](O)[C@H](Cc1ccccc1)NC(=O)[C@H](CC(N)=O)NC(=O)c1ccc2ccccc2n1,6.54 ± 4.7%,6.35 ± 4.1%

Structure (SMILES),progeny production (40 µM),progeny production (100 µM)
FC(F)(F)Oc1ccc(Nc2ccc3cccc(Cl)c3n2)cc1,6.88 ± 1.5%,11.1 ± 7.2%
CN(C)c1[nH]c(=O)ncc1F,3.57 ± 3.5%,14.8 ± 7.8%
O=C(CCCC(F)(F)F)N1CCC(c2nc(-c3nccs3)no2)CC1,5.21 ± 1.1%,8.6 ± 8.7%
CCOC(=O)N1CCN(c2ccc(Cl)cc2)CC1,4.15 ± 1.7%,12.1 ± 18%
O=P(O)(O)C(CCCc1cccc(Oc2ccccc2)c1)S(=O)(=O)O (stereo not given),5.45 ± 0.36%,8.22 ± 4.1%
Nc1nc2c(ncn2COC(CO)CO)c(=O)[nH]1,7.03 ± 4.7%,10.9 ± 4.7%
Fc1ccc(-n2cc(Cn3c(-c4cccc(F)c4)nc4ccccc43)nn2)cc1,3.69 ± 0.39%,
CCCCCCCc1[nH]c2ccccc2c(=O)c1O,7.38 ± 1.2%,21.2 ± 19%
COc1cc(NCc2ccc3nc(N)nc(N)c3c2C)cc(OC)c1OC,2.11 ± 0.79%,
COc1cc(C)c2c(Oc3cccc(C(F)(F)F)c3)c(OC)cc(NC(C)CCCN)c2n1 (stereo not given),4.23 ± 1%,
C[C@H](c1cccc2ccccc12)N(C)Cc1ccccc1,3.94 ± 1.7%,12.4 ± 7.8%
CNc1nc(=O)[nH]cc1F,2.97 ± 1.7%,12.9 ± 10%
O=C(NCc1ncc(C(F)(F)F)cc1Cl)c1c(Cl)cccc1Cl,3.33 ± 0.85%,8.17 ± 5.4%
O=C(/C=C\n1cnc(-c2cc(C(F)(F)F)cc(C(F)(F)F)c2)n1)NNc1ccccn1,3.49 ± 1.1%,7.21 ± 3.6%
CC[C@H]1OC(=O)[C@H](C)[C@@H](O[C@H]2C[C@@](C)(OC)[C@@H](O)[C@H](C)O2)[C@H](C)[C@@H](O[C@@H]2O[C@H](C)C[C@H](N(C)C)[C@H]2O)[C@](C)(O)C[C@@H](C)C(=O)[C@H](C)[C@@H](O)[C@]1(C)O,3.49 ± 0.53%,
O=[N+]([O-])c1cn(Cc2nc(O)nc(O)c2Br)cn1,8.41 ± 4.5%,8.29 ± 4.9%
O=C(CSc1nnc(Br)n1-c1ccc(C2CC2)c2ccccc12)Nc1ccc(C(=O)O)cc1Cl,3.49 ± 1.1%,15.1 ± 5.4%
COc1ccc(C[C@@H](C)[C@@H](C)Cc2ccc(OC)c(OC)c2)cc1OC,3.86 ± 0.4%,16 ± 4.1%
CSc1ccc2c(c1)C(N1CCN(C)CC1)Cc1ccccc1S2 (stereo not given),5.75 ± 2.9%,13.9 ± 9%
Cc1ccccc1NC(=O)Nc1cccc([N+](=O)[O-])c1,4.55 ± 2.1%,13.8 ± 4.8%
CCCCc1ccc(-c2cc(C(=O)O)cc(-c3ccc(Cl)cc3)n2)cc1,5.13 ± 5.7%,9.87 ± 7.3%
Fc1cccc(Cl)c1C1CC(c2ccc(Cl)cc2)Nc2nnnn21 (stereo not given),4.5 ± 4.2%,7.47 ± 2.1%
Cc1nc(-c2ccc(C3N(C)c4ccc(F)cc4C(=O)N3c3ccccc3)s2)cs1 (stereo not given),3.69 ± 1.5%,6.47 ± 4.9%

Structure (SMILES),progeny production (40 µM),progeny production (100 µM)
Clc1cc2nc(C3CCNCC3)n(Cc3ccc(CNCCc4c[nH]cn4)cc3)c2cc1Cl,7.61 ± 2.7%,10.3 ± 7.1%
Fc1ccc(-c2nc(-c3c[nH]c4ccc(Br)cc34)[nH]c2-c2ccc(F)cc2)cc1,3.87 ± 1.5%,6.81 ± 2.8%
C[C@@H](O)[C@H](N)C(=O)NS(=O)(=O)c1cccc(-c2ccc3[nH]ncc3c2)c1,3.15 ± 1.8%,20.2 ± 20%
Nc1nc(N)c2c(Sc3ccccc3)cccc2n1,3.69 ± 1.5%,16.4 ± 12%
O=C(NC1CCCc2c1[nH]c1ccc(Cl)cc21)c1ccccn1 (stereo not given),2.24 ± 0.5%,7.35 ± 5.1%
NNC(=O)c1ccncc1,12.3 ± 5.7%,14.7 ± 5.8%
O=S(=O)(Nc1cccc2cccnc12)c1ccccc1,5.03 ± 2.5%,12.9 ± 7.2%
CCN(CC)S(=O)(=O)c1ccc(Cl)c(C(=O)Nc2sc3c(c2C#N)CCCC3)c1,6.31 ± 2.1%,31.3 ± 22%
OB1OCc2c1ccc(Cl)c2F,4.06 ± 1%,18.5 ± 12%
COc1ccc(-n2cnc3cc(NCc4ccco4)ccc32)cc1,10 ± 2.1%,17.2 ± 0.88%
O=C(c1ccc(F)cc1)N1CCN2C(=O)c3ccccc3C12c1ccccc1 (stereo not given),2.5 ± 1.4%,7.13 ± 5%
CC[N+]1(C/C2=C/CCCCCC2)CCC(NC(=O)C2c3cc(Cl)ccc3Oc3ccc(Cl)cc32)CC1 (stereo not given),3.01 ± 1.9%,2.8 ± 2.2%
O=C(NCc1cccc2ccccc12)c1cccs1,3.62 ± 2.1%,12.9 ± 10%
OB1OCc2cc(Cl)ccc21,4.68 ± 1.6%,21.3 ± 17%
CNCC(=O)OCc1cccnc1N(C)C(=O)OC(C)[n+]1cnn(C[C@](O)(c2cc(F)ccc2F)[C@@H](C)c2nc(-c3ccc(C#N)cc3)cs2)c1 (stereo not given in full),7.13 ± 1.5%,16.8 ± 10%
CC1=C(/C=C/C(C)=C/C=C/C(C)=C/C(=O)Nc2ccc(O)cc2)C(C)(C)CCC1,3.02 ± 2.2%,11.6 ± 9.7%
CCOCc1nc2c(N)nc3ccccc3c2n1CC(C)(C)O,3.75 ± 1.7%,14.8 ± 5.8%
O=C(Cc1ccccc1F)Nc1nc2ccccc2[nH]1,4.94 ± 2.8%,8.29 ± 4.9%
C=CCc1cc(Cc2cnc(N)nc2N)cc(OC)c1O,3.9 ± 1.6%,12.4 ± 5.1%
Fc1ccc2c(/C=C/c3nnn[nH]3)c[nH]c2c1,3.91 ± 4%,12.2 ± 9.8%
Cc1ccc(N2CCC(CCOc3ccc(S(C)(=O)=O)cc3)CC2)nn1,4.13 ± 1%,11.1 ± 10%
COc1cc(Cc2cnc(N)nc2N)cc(OC)c1OC,1.91 ± 0.77%,16.3 ± 11%
O=C(c1ccccc1)N1CCN(c2ccccc2NC(=O)C(Cl)(Cl)Cl)CC1,13 ± 10%,12.7 ± 8.6%

Structure (SMILES),progeny production (40 µM),progeny production (100 µM)
C[C@@H](c1nc(-c2ccc(C#N)cc2)cs1)[C@](O)(Cn1cncn1)c1ccc(F)cc1F,5.04 ± 1.2%,14.7 ± 10%
C[C@@H]1O[C@@H]1P(=O)(O)O,4.36 ± 0.35%,15.3 ± 13%
OCCCCn1cnc2c(O)nc(NCc3ccc(Cl)c(Cl)c3)nc21,4.76 ± 1.4%,10.6 ± 7.9%
CC(C)c1cc2c(cc1S(=O)(=O)O)[C@@]1(C)CCC[C@@](C)(C(=O)O)[C@@H]1CC2,8.72 ± 4.5%,4.55 ± 3%
N=C(N)c1ccc(COc2ccc(Cl)cc2)cc1,3.13 ± 0.66%,7.24 ± 6.1%
CCc1cc(CCC(=O)Nc2ccccc2O)c(O)nc1C,4.5 ± 1.7%,9.45 ± 3.1%
Cc1cc(CCCOc2c(C)cc(-c3noc(C(F)(F)F)n3)cc2C)on1,1.93 ± 0.29%,15.4 ± 3.2%
COc1cc(C(C(=O)NC2CCCCC2)N(C(=O)Cc2c[nH]c3ccccc23)c2ccc(C(C)C)cc2)cc(OC)c1OC (stereo not given),5.01 ± 0.57%,7.98 ± 2%
CCCCSc1nc(N)c2[nH]c(=O)c(=O)n(Cc3ccccc3)c2n1,4.52 ± 1.9%,20.2 ± 11%
COc1ccc(CNC(=O)C(NS(=O)(=O)c2ccc3nc(C)sc3c2)C(C)C)cc1 (stereo not given),4.14 ± 1.6%,6.87 ± 4%
COC(=O)Nc1nc2c(C)cccc2[nH]1,13.8 ± 1.7%,78.2 ± 11%
O=C(O)c1sccc1S(=O)(=O)n1ccc2cc(Br)ccc21,5.86 ± 1.6%,8.33 ± 1.2%
O=c1cc(Nc2ccc3ccccc3c2)[nH]c(=O)[nH]1,7.88 ± 1.4%,8.48 ± 9.1%
Cc1cccc(C)c1C(=O)Nc1nc(-c2ccccn2)cc2ccccc12,4.99 ± 2.4%,6.64 ± 4.7%
CCC(C)n1ncn(-c2ccc(N3CCN(c4ccc(OCC5COC(Cn6cncn6)(c6ccc(Cl)cc6Cl)O5)cc4)CC3)cc2)c1=O (stereo not given),4.85 ± 1.2%,22.8 ± 5.2%
O=S(=O)(Nc1ccc(O)cc1)c1cccc2cccnc12,5.85 ± 2.2%,12 ± 6.6%
c1ccc(Cn2c(-c3ccccn3)nc3ccccc32)cc1,3.12 ± 1.9%,4.55 ± 2.1%
NC(=O)c1[nH]c2ccc(S(N)(=O)=O)cc2c1-c1ccccc1,4.85 ± 2.6%,6.59 ± 2.8%
CC[C@@]1(O)C(=O)OCc2c1cc1n(c2=O)Cc2cc3c(CN(C)C)c(O)ccc3nc2-1,7.48 ± 1.6%,10 ± 2.5%
CCCCCCCCC(CP(=O)(O)C(C)N)C(=O)O (stereo not given),7.53 ± 0.85%,18.6 ± 11%
